Active and inactive are the calls of the source.

Assay [1] in a line: E. coli DRC41 culture turbidity changes, primary screen, E. coli filamentation inducer project, strain DRC41, OD650, 48 h (AID 1152).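 Also: E. coli MC1000 strain DRC41 lacking acrAB efflux pump and sulA.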 As to conditions: E. coli DRC41 (acrAB sulA), higher = more signal, called active from +8 up or from −8 down.
Assay [2] in a line: small-molecule binders of probe aLefty1, primary screen, biochemical, small-molecule microarray, 635/667 nm fluorescence (AID 1153).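 Also: score merges spot fluorescence with signal-to-noise ratio from the scanned slide images.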 The note with it: higher = more signal.
A short description of assay [3]: PSAC antagonists in infected red cells, primary screen, cell-based, P. falciparum Indochina, OD700, 1 h (AID 1154). As to conditions: P. falciparum Indochina infected RBC osmotic lysis, higher = more signal, called active from +8 up or from −8 down.
Assay [4] is described as follows: PSAC antagonists in infected red cells, primary screen, cell-based, P. falciparum Indochina, OD700, 2 h (AID 1155).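 Also: lysis reports solute entry through the parasite surface anion channel PSAC; channel blockers reduce lysis of infected cells.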 As to conditions: P. falciparum Indochina infected erythrocytes, osmotic lysis OD700; higher = more signal, called active from +8 up or from −8 down.
Assay [5] can be described thus: osmotic lysis modulators in infected erythrocytes, primary screen, PSAC antagonist project, cell-based, P. falciparum Indochina, OD700, 3 h (AID 1156). As to conditions: higher = more signal, called active from +8 up or from −8 down.
Assay [6] in a line: PSAC antagonists in infected red cells, primary screen, cell-based, P. falciparum Indochina, OD700, 18 h (AID 1157). The note with it: P. falciparum Indochina infected erythrocytes, osmotic lysis OD700, 18 h; higher = more signal, called active from +8 up or from −8 down.
The nature of assay [7]: modulators of S6 phosphorylation in cells, primary screen, cell-based, A549, cytoblot, luminescence, serum-stimulated (AID 1158).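 Also: serum-stimulated A549 lung adenocarcinoma cells; signal is phosphorylated S6 detected by cytoblot immunostaining with HRP secondary.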 The note with it: A549 phospho-S6 cytoblot, 5 h, higher = more signal.
For assay [8], the target named is NADPH oxidase 2 (Homo sapiens) (UniProt P04839). Kind of assay: NOX2-dependent H2O2 signal modulators, primary screen, NOX inhibitor project, cell-based, HEK293-NOX2, PMA-stimulated, Amplex Red fluorescence (AID 1159). Also: test concentration not given here. The note with it: 45 min, higher = more signal, called active from +8 up or from −8 down.
Assay [9] addresses NADPH oxidase 4 (Homo sapiens) (UniProt Q9NPH5). The assay can be described thus: NOX4-dependent H2O2 signal modulators, primary screen, NOX inhibitor project, cell-based, HEK293-NOX4, tetracycline-induced, Amplex Red fluorescence (AID 1160). As to conditions: 45 min, higher = more signal, called active from +8 up or from −8 down.
Assay [10] addresses NADPH oxidase 5 (Homo sapiens) (UniProt Q96PH1). Kind of assay: NOX5-dependent H2O2 signal modulators, primary screen, NOX inhibitor project, cell-based, HEK293-NOX5, Amplex Red fluorescence (AID 1161). As to conditions: HEK293-NOX5, ionomycin, 45 min, higher = more signal.

Sequence of NADPH oxidase 2 (Homo sapiens) (P04839 whole entry, looked up): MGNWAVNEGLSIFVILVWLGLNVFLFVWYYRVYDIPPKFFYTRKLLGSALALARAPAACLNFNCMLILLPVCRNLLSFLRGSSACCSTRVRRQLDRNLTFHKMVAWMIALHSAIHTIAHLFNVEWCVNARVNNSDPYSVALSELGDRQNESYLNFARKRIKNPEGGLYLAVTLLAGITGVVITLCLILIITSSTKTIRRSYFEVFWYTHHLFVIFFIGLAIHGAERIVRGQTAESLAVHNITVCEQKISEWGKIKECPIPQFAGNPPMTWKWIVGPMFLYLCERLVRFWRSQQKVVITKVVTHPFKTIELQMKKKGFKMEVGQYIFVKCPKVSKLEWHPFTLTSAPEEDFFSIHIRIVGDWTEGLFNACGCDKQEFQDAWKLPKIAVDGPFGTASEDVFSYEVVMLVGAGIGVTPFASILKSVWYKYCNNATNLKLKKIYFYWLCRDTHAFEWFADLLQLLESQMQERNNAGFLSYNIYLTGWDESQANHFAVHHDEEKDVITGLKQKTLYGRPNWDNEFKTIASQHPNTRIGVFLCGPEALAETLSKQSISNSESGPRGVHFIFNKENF
Sequence of NADPH oxidase 5 (Homo sapiens) (Q96PH1 whole entry, looked up): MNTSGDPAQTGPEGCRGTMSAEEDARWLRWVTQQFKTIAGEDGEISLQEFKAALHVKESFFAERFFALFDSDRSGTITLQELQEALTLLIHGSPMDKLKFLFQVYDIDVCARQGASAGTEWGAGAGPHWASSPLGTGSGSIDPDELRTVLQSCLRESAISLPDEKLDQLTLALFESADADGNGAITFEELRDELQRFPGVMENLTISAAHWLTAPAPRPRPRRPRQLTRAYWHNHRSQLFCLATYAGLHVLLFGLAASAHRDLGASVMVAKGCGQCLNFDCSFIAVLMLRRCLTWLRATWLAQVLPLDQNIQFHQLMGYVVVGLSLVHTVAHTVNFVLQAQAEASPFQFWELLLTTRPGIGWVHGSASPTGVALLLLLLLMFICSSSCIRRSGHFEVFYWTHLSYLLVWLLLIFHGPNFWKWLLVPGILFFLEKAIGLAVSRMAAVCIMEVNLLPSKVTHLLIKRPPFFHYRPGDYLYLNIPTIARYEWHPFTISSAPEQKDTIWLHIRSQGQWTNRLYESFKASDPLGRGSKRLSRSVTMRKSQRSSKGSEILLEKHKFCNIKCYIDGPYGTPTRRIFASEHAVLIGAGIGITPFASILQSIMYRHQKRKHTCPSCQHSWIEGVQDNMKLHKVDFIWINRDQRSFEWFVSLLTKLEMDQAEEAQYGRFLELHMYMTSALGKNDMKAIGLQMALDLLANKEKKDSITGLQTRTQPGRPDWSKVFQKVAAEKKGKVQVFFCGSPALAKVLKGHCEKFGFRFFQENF
Sequence of NADPH oxidase 4 (Homo sapiens) (Q9NPH5 whole entry, looked up): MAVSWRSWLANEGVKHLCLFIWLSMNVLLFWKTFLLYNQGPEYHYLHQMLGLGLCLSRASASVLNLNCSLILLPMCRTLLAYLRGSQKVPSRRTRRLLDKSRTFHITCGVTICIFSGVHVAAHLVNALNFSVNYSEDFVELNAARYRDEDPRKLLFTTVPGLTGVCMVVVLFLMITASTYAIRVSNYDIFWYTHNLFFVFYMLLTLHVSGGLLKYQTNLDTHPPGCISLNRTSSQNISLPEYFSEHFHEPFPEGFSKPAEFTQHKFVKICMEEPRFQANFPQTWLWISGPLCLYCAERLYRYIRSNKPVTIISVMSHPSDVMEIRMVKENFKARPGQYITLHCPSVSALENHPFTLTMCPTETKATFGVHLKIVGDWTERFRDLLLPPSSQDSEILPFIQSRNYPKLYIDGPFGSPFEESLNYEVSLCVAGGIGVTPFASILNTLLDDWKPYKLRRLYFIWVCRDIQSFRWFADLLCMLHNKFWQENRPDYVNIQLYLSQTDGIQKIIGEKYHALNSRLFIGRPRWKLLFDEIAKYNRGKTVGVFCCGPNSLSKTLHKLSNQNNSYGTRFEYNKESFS

In the case of `O=C1O[C@@H](c2ccccc2)[C@@H](c2ccccc2)N2[C@@H](c3ccccc3OCCO)[C@]3(C(=O)Nc4ccc(C#CCCO)cc43)[C@@H](C(=O)N3CCN(c4ncccn4)CC3)[C@H]12`, the z-score in assay [1] is 0.255 (inactive); in [3] it was 2.58 (inactive); in [4], 1.27 (inactive); in assay [5], -1.09 (inactive); in assay [6] it was 0.418 (inactive); in assay [7] it was -0.531. Besides, the figures for the z-score in assay [8], in [9] and in assay [10] were 1.3 (inactive), -0.686 (inactive) and 0.272, respectively. In addition, the composite z-score in assay [2] was found to be 0.0927.
As for `NC(=O)N1C(=O)C2C(C1=O)C1C=C(c3ccc(CO)cc3)C2C(C2CC2)N1Cc1sc2ccccc2c1Cl` (stereo not given), the z-score in [1] was 0.421 (inactive); in assay [3] it was 17.8 (active); in assay [4], 3.88 (inactive); in assay [5], 0.777 (inactive); in [6], 1.39 (inactive); in [7], -0.436. The figures for the z-score in assay [8], in assay [9] and in assay [10] were 2.51 (inactive), -0.148 (inactive) and -0.568, respectively. This compound displayed a composite z-score in [2] of 0.317.
As for `O=C1O[C@@H](c2ccccc2)[C@@H](c2ccccc2)N2[C@@H](c3ccccc3OCCO)[C@]3(C(=O)Nc4ccccc43)[C@@H](C(=O)NC[C@H](O)c3ccccc3)[C@H]12`, the z-score in assay [1] is -0.275 (inactive); in assay [3], 5.03 (inactive); in assay [4], 2.2 (inactive); in assay [5], -0.526 (inactive); in [6] it was 1.87 (inactive); in assay [7], -0.589. Moreover, the results for the z-score in assay [8], in [9] and in assay [10] were 1.43 (inactive), 0.303 (inactive) and 1.56, respectively. For the same compound, the composite z-score in assay [2] is 0.0112.
On to `C=CCC(OC(C)=O)[C@@H]1[C@@H](N(Cc2ccc(-c3ccccc3)cc2)C(=O)c2cccc3ccccc23)c2cc(OCCCO)ccc2N1C(=O)Cc1ccc2ccccc2c1` (stereo not given in full), for which the z-score in assay [1] was -0.316 (inactive); in assay [3], 1.14 (inactive); in assay [4], 0.355 (inactive); in assay [5], -0.498 (inactive); in assay [6], 0.283 (inactive); in assay [7], 0.393. The z-score in assay [8] was 0.949 (inactive); in assay [9] it was -0.22 (inactive); in assay [10], -4.09. Further, the composite z-score in assay [2] was -0.191.
`COc1ccc([Si](C)(C)[C@@H]2[C@@H](CCn3cc([C@H](O)c4ccccc4)nn3)O[C@]3(C(=O)N(Cc4ccc(N5CCOC5=O)cc4)c4ccccc43)[C@H]2C)cc1`: the z-score was 1.34 (inactive) in [1]; 28.2 (active) in assay [3]; 17.1 (active) in assay [4]; 1.45 (inactive) in assay [5]; 1.63 (inactive) in assay [6]; 0.0719 in [7]. For the same compound, the z-score is 1.31 (inactive) in [8], 2.36 (inactive) in assay [9] and 1.74 in assay [10]. This compound also had a composite z-score in [2] of 0.142.
In the case of `C=C(COC)/C(=C/C[C@@H](OC(=O)c1ccncc1)c1cccc(OCCO)c1)c1cnc2ccccc2c1`, the z-score was -0.0626 (inactive) in [1]; 18.8 (active) in [3]; 6.49 (inactive) in [4]; -1.32 (inactive) in assay [5]; 1.29 (inactive) in assay [6]; 0.507 in assay [7]. Moreover, the z-score in assay [8] was -1.47 (inactive); in assay [9] it was -0.256 (inactive); in assay [10] it was -3.1. Further, the composite z-score in assay [2] turned out to be 0.664.
With `C=C1C2CC3C(=C4C(CO[C@@H]4[C@H]4CCCN4S(=O)(=O)c4ccccc4[N+](=O)[O-])C4C(=O)N(C)C(=O)C34)CC2C(=O)N1C` (stereo not given in full), the z-score in [1] was -0.523 (inactive); in [3], 4.07 (inactive); in assay [4], 0.0975 (inactive); in assay [5], -0.513 (inactive); in [6], -0.0387 (inactive); in assay [7], 0.0973. In addition, the values for the z-score in [8], in assay [9] and in [10] were 0.228 (inactive), 0.569 (inactive) and 0.751, respectively. The same compound displayed a composite z-score in assay [2] of -0.147.
Consider `CC=CC(O)C1C=CC2C(=O)N(C)C(=O)C2N1N1CCCCC1` (stereo not given), for which the z-score is -1.81 (inactive) in assay [1]; 0.974 (inactive) in [3]; 1.18 (inactive) in [4]; -0.343 (inactive) in [5]; 0.801 (inactive) in assay [6]; -1.01 in assay [7]. Also, the results for the z-score in assay [8], in [9] and in [10] were -0.605 (inactive), -0.473 (inactive) and -1.96, respectively. The compound further registered a composite z-score in assay [2] of -0.0359.
Turning to `O=C1C2C=CC(C(O)c3cc(C(F)(F)F)cc(C(F)(F)F)c3)N(Nc3ccc([N+](=O)[O-])cc3)C2C(=O)N1c1ccccc1` (stereo not given), the z-score in assay [1] was -1.58 (inactive); in assay [3] it was 6.16 (inactive); in [4], 2.01 (inactive); in assay [5], -6.7 (inactive); in assay [6] it was 1.24 (inactive); in [7] it was -0.431. Further, the z-score in assay [8] was -0.378 (inactive); in [9], -2.65 (inactive); in [10], -1.68. Moreover, the composite z-score in assay [2] turned out to be 0.361.
As for `O=C1c2ccccc2[C@@]2(Cc3ccccc3N(C3CC3)C2=O)[C@H](c2ccc(CO)cc2)N1C1CCCCC1`, the z-score in assay [1] was -0.301 (inactive); in assay [3], 0.667 (inactive); in [4], -0.0557 (inactive); in assay [5] it was 0.181 (inactive); in [6], 0.181 (inactive); in assay [7], -0.0814. The values for the z-score in assay [8], in assay [9] and in assay [10] were 0.112 (inactive), -1.7 (inactive) and -1.45, respectively. Moreover, the composite z-score in [2] is -0.0066.
Consider `CC(C)C[C@@H]1NC(=O)[C@H]2C[C@@H](C(=O)NCCCCCC[N+](C)(C)C)[C@@H](c3cccc(OCCO)c3)N2C1=O`, for which the z-score in assay [1] was 0.898 (inactive); in assay [3], 6.18 (inactive); in [4], 0.596 (inactive); in assay [5], 0.853 (inactive); in [6] it was 0.251 (inactive); in assay [7] it was -0.214. Besides, the z-score in assay [8] is 1.67 (inactive); in assay [9] it was 0.95 (inactive); in assay [10], 1.3. In assay [2], this compound showed a composite z-score of -0.64.
As to `CCOC(=O)C[C@H]1[C@H](OC(=O)Cc2ccc3c(c2)OCO3)[C@@H](NC(=O)C2CCCCC2)c2cc(OCCCO)ccc2N1C(=O)c1ccc2ccccc2n1`, the z-score in assay [1] was 0.699 (inactive); in assay [3] it was 1.88 (inactive); in assay [4], -0.954 (inactive); in assay [5], -0.13 (inactive); in [6], -2.2 (inactive); in assay [7] it was 1.17. Moreover, the z-score in assay [8] was -1.86 (inactive); in [9] it was 0.214 (inactive); in assay [10], -2.62. Moreover, the composite z-score in assay [2] is -0.106.
`CC(C)C(=C=CC[C@@H](O)c1ccccc1OCCO)C[C@@H](O)COCc1ccccc1`: the z-score in assay [1] is 1.6 (inactive); in assay [3], 6.77 (inactive); in assay [4], 2.19 (inactive); in [5] it was -1.43 (inactive); in [6] it was -0.119 (inactive); in [7], 0.86. In addition, the z-score is 0.0182 (inactive) in assay [8], 0.489 (inactive) in [9] and -1.52 in [10]. The compound also came in with a composite z-score in assay [2] of -0.103.

For the origin of these results see PubChem BioAssay.
